Most compounds without a hit are left out; they make up all but 5.5% or so of the library.
Chronic BCR inh: chronic active BCR signaling inhibition; ABC-DLBCL IkBa-CBG/CBR reporter, luminescence ratio, 4 h; Potency, µM (titrated, usually from 46.1 µM), without a hit: top-dose activity change, negative = inhibition, most hits filed as inhibitors; 340,000 compounds, 0.05% hits; AID 493014; active = well fitted inhibition curve with a large enough effect in the signal ratio, with a control signal flat, not every such curve was filed as active; inconclusive = small, poorly fitted or top-dose-only effect, or effect the other way, or a change in a side signal; the % refers to the signal ratio;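 also: plate controls were basal doxycycline-induced cells for no effect and cells given 10 µM MG132 for full effect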
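TMD8 ABC-DLBCL cells carrying doxycycline-inducible green luciferase fused to IkappaBalpha plus unfused red luciferase were exposed to compounds (up to 46 uM) for 4 hrs at 37C. Activity came from the overlap-corrected green/red luminescence ratio.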
Gal4-VP16 FLuc: inhibits Gal4-VP16 luciferase reporter, ROR gamma counter-screen; Potency, µM (highest dose often 53.6 µM), for the others: at the highest dose activity, negative = inhibition, actives largely listed as inhibitors; Drosophila S2 Gal4-VP16 UAS-luciferase, luminescence, 20 h; 310,000 compounds, 3.5% hits;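 also: Gal4-VP16 expression switched on by copper sulfate through the metallothionein promoter; % is scaled to controls: 0 for no effect and ±100 for the full control effect; nearly all actives have a fitted effect of over 50% in size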
Mito fusion act: inhibitors of mitochondrial division or activators of mitochondrial fusion. S. cerevisiae fusion-defective mutant growth rescue, CellTiterGlo 48 h. Potency, µM (doses to about 46.1 µM), for the others: top-dose growth rescue (activation), usual class: activators. 320,000 compounds, 0.23% hits. AID 485298; also: % of control where 0% means no effect; nearly all actives have a fitted effect of over 45% in size
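Luminescent cell viability in 1536-well qHTS format served as the measure of rescued growth in ts fusion-mutant S. cerevisiae cultured on non-fermentable YPEG for 48 hours at 37C.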
RORgamma inh: inhibitors of mouse ROR gamma transcriptional activity; P51450; Drosophila S2 Gal4-RORgamma UAS-luciferase reporter, 20 h; Potency, µM (titrated, usually from 53.6 µM), for the others: at the top dose activity change, negative = inhibition, actives largely listed as inhibitors; 310,000 compounds, 5.4% hits; also: % is scaled to controls: 0 for no effect and ±100 for the full control effect; nearly all actives have a fitted effect of over 60% in size
Target sequence (P51450 whole entry, looked up, the tested form may be a part): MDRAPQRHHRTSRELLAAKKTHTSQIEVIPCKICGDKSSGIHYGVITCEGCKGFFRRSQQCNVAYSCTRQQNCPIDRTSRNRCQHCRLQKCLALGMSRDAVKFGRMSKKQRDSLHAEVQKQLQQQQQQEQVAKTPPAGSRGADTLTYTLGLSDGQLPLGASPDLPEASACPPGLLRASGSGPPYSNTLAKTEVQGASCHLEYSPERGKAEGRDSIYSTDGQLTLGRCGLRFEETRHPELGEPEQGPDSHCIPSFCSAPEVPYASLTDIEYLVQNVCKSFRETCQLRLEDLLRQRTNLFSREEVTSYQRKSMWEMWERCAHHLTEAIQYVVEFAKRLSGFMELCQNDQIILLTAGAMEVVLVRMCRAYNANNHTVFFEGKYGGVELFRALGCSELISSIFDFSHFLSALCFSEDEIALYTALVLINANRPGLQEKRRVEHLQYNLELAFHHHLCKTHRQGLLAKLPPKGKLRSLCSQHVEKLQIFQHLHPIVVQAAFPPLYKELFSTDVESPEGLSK
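In this cell-based reporter format, copper sulfate (700 uM final) drives Gal4–ROR gamma fusion expression from a metallothionein promoter in Drosophila Schneider cells; compounds preincubated 1 hr, reporter read after 20 hr at ambient temperature.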
uPA surface inh: blocks generation of uPA at the cell surface; cell surface uPA generation assay, qHTS; Potency, µM (titrated, usually from 38.3 µM), for inactives: at the highest dose activity change, negative = inhibition, actives largely listed as inhibitors; 330,000 compounds, 0.31% hits; AID 540303; active = well fitted inhibition curve with a large enough effect; inconclusive = small, poorly fitted or top-dose-only effect; inactive = no such curve, though single readings can be large or run the other way; tested in mouse RAW 264.7 cells; also: % is scaled to controls: 0 for no effect and ±100 for the full control effect; nearly all actives have a fitted effect of over 55% in size
Integrin act MD: activates integrin-mediated alleviation for muscular dystrophy; alpha7betagal myoblasts, beta-gal FDG fluorescence, 48 h; Potency, µM (top dose mostly 38.3 µM), inactives show at the top dose activation, actives largely listed as activators; 350,000 compounds, 0.064% hits; AID 624291;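 also: 100% = response of the positive control SU9516; nearly all actives have a fitted effect of over 60% in size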
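alpha7betagal+/- myoblasts (passage 13, 250/well) treated 48 h at 37C with compounds at 1:260 dilution of DMSO stock. Lysed, then beta-galactosidase activity read as FDG fluorescence (ex 480/em 540) after 30 min, with pre-read for autofluorescence.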
An asterisk follows results filed as active; ? = inconclusive; nt = not tested or not shown; [ ] = dose if it differs, or a comment. Unless noted, calls follow the shape of the dose curve; as a rule, active = well fitted curve in the direction sought with a large enough effect; inconclusive = small, poorly fitted or top-dose-only effect, or another doubt; inactive = no such curve, though single readings can be large; an effect the other way counts as inactive or inconclusive. Potency is read from the fitted curve at half-maximal effect.

SMILES	Chronic BCR inh	Gal4-VP16 FLuc	Mito fusion act	RORgamma inh	uPA surface inh	Integrin act MD
O=C(Nc1cccc(O)c1)c1cc(-c2ccc3c(c2)OCO3)on1	?	1.4µM*	-17%	4µM*	-17%	-14%
Cn1cnc2c(N/N=C/c3cccs3)ncnc21	?	?	4%	-28%	-5%	5%
O=C(O)c1ccc(N/N=C/c2ccc3nccnc3c2)cc1	?	0.32µM*	-5%	0.1µM*	?	-6%
CCCCC(=O)Nc1ccc(NC(=S)NC(=O)CC)cc1OC	-1%	-1%	-3%	13µM*	0%	31%
C/C(=N\NC(=O)CCC(=O)Nc1ccc(C)c(C)c1)C1CC1	3%	1%	-6%	6%	10%	21%
Cc1ccc(NC(=S)NCc2ccccn2)cc1	?	16µM*	-16%	4µM*	4%	18%
Cc1ccc(SCC(=O)NC(=O)Nc2ccc3c(c2)OCCO3)c(C)c1	-8%	-4%	-2%	-1%	2%	0%
CC1=NN(/C(=N\c2nnc(C)s2)Nc2ccc(C(C)(C)C)cc2)[C@H](c2ccc(C)cc2)S1	?	?	28%	18µM*	-14%	-53%
CCn1c(=O)c([N+](=O)[O-])c(NCc2ccco2)c2ccccc21	?	0%	2%	2%	7%	-19%
S=c1[nH]nc(-c2ccc3c(c2)OCO3)n1-c1ccccc1	6%	11µM*	0%	8.9µM*	3%	3%
O=C(N/N=C/c1ccccc1C(=O)O)c1ccc(COc2cccc3cccnc23)cc1	-1%	14%	1%	3%	1%	-17%
COCCn1c(C)cc(C(=O)CSc2nnnn2C2CCCC2)c1C	0%	nt	4%	nt	-17%	-22%
Cc1cc(S(=O)(=O)Nc2ccc(C(=O)N3CCN(C(=O)c4ccco4)CC3)cc2)ccc1F	?	?	3%	29%	-5%	-18%
CC(NC(=S)NC(=O)c1ccccc1)c1ccccc1 (stereo not given)	nt	nt	nt	nt	-29%	0%
CCCCCCC(=O)N1CCC(c2nc3c(nnn3Cc3ccccc3Cl)c(=O)[nH]2)CC1	?	16µM*	-1%	7.1µM*	-11%	19%
CCOc1ccc(-n2c(-c3ccc(OC)cc3)c[n+]3c2CCCCC3)cc1	1%	2µM*	-1%	11µM*	-10%	?
COc1cccc(CNC(=O)CN2N=C(c3ccc(C)cc3)CCC2=O)c1	-14%	nt	nt	nt	nt	nt
COCCNc1ccc([N+](=O)[O-])cc1C(=O)NC1CCCc2ccccc21 (stereo not given)	4%	-9%	25%	19%	-2%	0%
CCC(Sc1nc2ccccc2c(=O)n1CCc1ccc(OC)c(OC)c1)C(=O)N(CC)CC (stereo not given)	21%	nt	nt	nt	nt	nt
O=C(N/N=C1\CC2CC=CC12)c1ccc(O)cc1 (stereo not given)	?	4.5µM*	-4%	2.5µM*	-7%	10%
OCCCNc1c2c(nc3cc(-c4ccc(Cl)cc4)nn13)CCC2	?	-10%	14µM*	-22%	-14%	-11%
O=C(NC(=S)Nc1ccc(N2CCCCC2)cc1)c1cccs1	?	5µM*	5%	3.2µM*	nt	-38%
COc1ccc(Oc2ncc3ncc(=O)n(Cc4cccc(OC)c4)c3n2)cc1	nt	-8%	nt	1%	nt	nt
COc1ccc(C(=O)OC2CC3CC[C@H](C2)N3C(C)=O)cc1OC (stereo not given in full)	nt	3%	nt	0%	nt	nt
Cc1ccc(NC(=O)CCC(=O)N/N=C/c2cc([N+](=O)[O-])ccc2O)cc1	-6%	14µM*	5%	13µM*	-11%	-8%
SMILES	Chronic BCR inh	Gal4-VP16 FLuc	Mito fusion act	RORgamma inh	uPA surface inh	Integrin act MD
Cc1ccc(Nc2nc(N)nc(CN3CCN(c4ccccc4F)CC3)n2)cc1	-6%	-4%	-5%	11µM*	-11%	-26%
CCNC(=S)Nc1cc(OCC)c(NC(=O)c2cccs2)cc1OCC	?	?	-10%	11µM*	-6%	-19%
O=[N+]([O-])c1ccc2c3n([n+]([O-])c2c1)CCN=C3c1ccc(Cl)cc1	-10%	nt	?	nt	?	4%
CC(=O)c1ccc(OC(=O)Cc2cccc3ccccc23)cc1	2%	1%	2%	13%	?	?
COC(=O)CC1C2(C)CC34OC5(C)O[C@@]6(C7/C(=C(/OC)C(C)C)C(=O)OC(c8ccoc8)[C@@]7(C)C(OC(=O)C(C)C)C(OC)[C@]6(O5)[C@@]13C)C(OC)[C@]4(OC)C2OC(C)=O (stereo not given in full)	nt	3%	nt	16%	nt	nt
COc1ccc2[nH]cc(S(=O)(=O)c3ccc(F)cc3)c(=O)c2c1	15%	?	-2%	28%	-15%	30%
O=C1C(=O)c2c(C(=O)c3ccccc3)coc2-c2ccccc21	?	3.5µM*	-6%	6.3µM*	-14%	-58%
COc1ccccc1-c1cc(C(=O)N/N=C\c2cn(C)nc2C)c2ccccc2n1	?	-8%	1%	?	0%	-3%
Clc1cccc(Nc2ncnc3c2cnn3-c2ccccc2)c1	?	22µM*	29%	10µM*	?	-6%
CCN(CC)c1ccc(S(=O)(=O)Nc2cc(Cl)ccc2Cl)cc1NC(=S)NC(=O)C1CCCC1	10%	22µM*	-6%	5µM*	2%	9%
CC(C)C[C@@H](CC(=O)N[C@H](CC(=O)N[C@@H]1CCNC[C@H]1C(=O)N[C@H](CC(=O)N[C@@H](CCC(=O)O)CC(=O)O)CC(C)C)C(C)C)NC(=O)[C@@H]1CCCC[C@H]1N	nt	-7%	nt	14%	nt	nt
O=C1N/C(=C\c2ccc(O)cc2)C(O)=C1C=NCc1ccccc1	2%	?	-3%	4µM*	-11%	2%
O=S(=O)(Nc1ccc(-c2cn3c(n2)SCC3)cc1)c1ccccc1F	9%	12%	4%	-1%	-2%	-4%
CN(C)c1ccc(-c2nc(NCc3cccnc3)c3ccccc3n2)cc1	nt	14µM*	nt	?	nt	nt
O=C1N/C(=C/c2cccn2-c2ccccc2)C(=O)N1Cc1ccc(F)cc1	-1%	10µM*	0%	30%	-5%	-13%
CCOc1ccccc1NC(=S)N1CCN(c2ccc(OC)cc2)CC1	3%	18µM*	-4%	11µM*	-7%	-4%
Cn1nccc1-c1cc(Cl)cc(Cl)c1O	?	32µM*	-3%	?	-2%	-19%
C=C1C[C@@]23CC4C5[C@@]6(C)C[C@H](O)C[C@@]57C2[C@H](O)[C@@H]1[C@H](O)[C@H]3[C@H]7N4C6	nt	2%	nt	5%	nt	nt
S=C(Nc1ccc(Cl)c(Cl)c1)NN1CCOCC1	-1%	10µM*	-6%	7.9µM*	-9%	13%
COc1ccccc1N/C=C/c1onc(C)c1[N+](=O)[O-]	-10%	?	0%	11µM*	?	13%
COCCCN1C(=O)c2ccc(C(=O)NCc3ccccn3)cc2C1=O	6%	8%	-11%	19%	6%	9%
Cc1onc(-c2ccccc2)c1C(=O)NNC(=S)NC(=O)/C=C/c1cccs1	-7%	4.5µM*	-5%	3.5µM*	-2%	5%
COc1cc([N+](=O)[O-])cc(/C=N/NC(=O)Cn2nccc2C)c1O	20%	?	-4%	3.5µM*	-5%	-6%

From PubChem BioAssay
